Assay results reported in the supplement of paper PMC6992640.

System: HCI01 (cells of a triple-negative basal-like breast cancer xenograft)
Assay: cell viability of combination (% of vehicle); higher = less cytotoxic
Details: 1 µM; 72 h; partner dose: 10 nM
Protocol: (§1)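 PDX cells were treated for 72 h with each drug at 1 µM plus afatinib (10 nM; 1 µM for WHIM30). Luciferase viability is expressed as percent of vehicle.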

Row | Compound | cell viability of combination
1 | O=C(O)c1cc(O)c(O)c(O)c1 [Gallic acid] + CN(C)C/C=C/C(=O)Nc1cc2c(Nc3ccc(F)c(Cl)c3)ncnc2cc1O[C@H]1CCOC1 [Afatinib] | 51.4
2 | COc1cc2nccc(Oc3ccc(NC(=O)NC4CC4)c(Cl)c3)c2cc1C(N)=O [Lenvatinib (E7080)] + CN(C)C/C=C/C(=O)Nc1cc2c(Nc3ccc(F)c(Cl)c3)ncnc2cc1O[C@H]1CCOC1 [Afatinib] | 40
3 | CO[C@@]12[C@H](COC(N)=O)C3=C(C(=O)C(C)=C(N)C3=O)N1C[C@@H]1N[C@@H]12 [Mitomycin C] + CN(C)C/C=C/C(=O)Nc1cc2c(Nc3ccc(F)c(Cl)c3)ncnc2cc1O[C@H]1CCOC1 [Afatinib] | 36
4 | O=C(C=Cn1cnc(-c2cc(C(F)(F)F)cc(C(F)(F)F)c2)n1)NNc1cnccn1 + CN(C)C/C=C/C(=O)Nc1cc2c(Nc3ccc(F)c(Cl)c3)ncnc2cc1O[C@H]1CCOC1 [Afatinib] | 39.3
5 | C=CC(=O)Nc1cc(Nc2nccc(-c3cn(C)c4ccccc34)n2)c(OC)cc1N(C)CCN(C)C + CN(C)C/C=C/C(=O)Nc1cc2c(Nc3ccc(F)c(Cl)c3)ncnc2cc1O[C@H]1CCOC1 [Afatinib] | 40
6 | CC(=O)C1(O)Cc2c(O)c3c(c(O)c2C(OC2CC(N)C(O)C(C)O2)C1)C(=O)c1ccccc1C3=O.Cl (configuration not stated) [Idarubicin HCl] + CN(C)C/C=C/C(=O)Nc1cc2c(Nc3ccc(F)c(Cl)c3)ncnc2cc1O[C@H]1CCOC1 [Afatinib] | 131
7 | CNCCC(Oc1cccc2ccccc12)c1cccs1.Cl (configuration not stated) [Duloxetine HCl] + CN(C)C/C=C/C(=O)Nc1cc2c(Nc3ccc(F)c(Cl)c3)ncnc2cc1O[C@H]1CCOC1 [Afatinib] | 45.3

System: WHIM2 (cells of a triple-negative basal-like breast cancer xenograft)
Assay: as above
Details: 1 µM; 72 h; partner dose: 10 nM
Protocol: as §1

Row | Compound | cell viability of combination
8 | COc1ccc(CN2CCN(C(c3ccc(F)cc3)c3ccc(F)cc3)CC2)c(OC)c1OC.Cl.Cl [Lomerizine HCl] + CN(C)C/C=C/C(=O)Nc1cc2c(Nc3ccc(F)c(Cl)c3)ncnc2cc1O[C@H]1CCOC1 [Afatinib] | 50.9
9 | CO[C@H]1C[C@@H]2CC[C@@H](C)[C@@](O)(O2)C(=O)C(=O)N2CCCC[C@H]2C(=O)O[C@H]([C@H](C)C[C@@H]2CC[C@@H](O)[C@H](OC)C2)CC(=O)[C@H](C)/C=C(\C)[C@@H](O)[C@@H](OC)C(=O)[C@H](C)C[C@H](C)/C=C/C=C/C=C/1C [Rapamycin (Sirolimus)] + CN(C)C/C=C/C(=O)Nc1cc2c(Nc3ccc(F)c(Cl)c3)ncnc2cc1O[C@H]1CCOC1 [Afatinib] | 39.3
10 | COC(=O)C1=C(C)NC(C)=C(C(=O)OCCN(C)Cc2ccccc2)C1c1cccc([N+](=O)[O-])c1.Cl (configuration not stated) [Nicardipine HCl] + CN(C)C/C=C/C(=O)Nc1cc2c(Nc3ccc(F)c(Cl)c3)ncnc2cc1O[C@H]1CCOC1 [Afatinib] | 48
11 | COC(=O)NC(C(=O)N1CCCC1c1ncc(-c2ccc(-c3ccc(-c4cnc(C5CCCN5C(=O)C(NC(=O)OC)C(C)C)[nH]4)cc3)cc2)[nH]1)C(C)C (configuration not stated) + CN(C)C/C=C/C(=O)Nc1cc2c(Nc3ccc(F)c(Cl)c3)ncnc2cc1O[C@H]1CCOC1 [Afatinib] | 46.3
12 | CC(C)CC(NC(=O)C(NC(=O)c1cccc(-c2ccccc2)n1)C(C)O)B(O)O (configuration not stated) + CN(C)C/C=C/C(=O)Nc1cc2c(Nc3ccc(F)c(Cl)c3)ncnc2cc1O[C@H]1CCOC1 [Afatinib] | 97
13 | CCCCCCCCc1ccc(CCC(N)(CO)CO)cc1.Cl [Fingolimod (FTY720)] + CN(C)C/C=C/C(=O)Nc1cc2c(Nc3ccc(F)c(Cl)c3)ncnc2cc1O[C@H]1CCOC1 [Afatinib] | 44.5
14 | C=CC(=O)N1CCC(Oc2cc3c(Nc4ccc(Cl)c(Cl)c4F)ncnc3cc2OC)CC1 [Poziotinib] + CN(C)C/C=C/C(=O)Nc1cc2c(Nc3ccc(F)c(Cl)c3)ncnc2cc1O[C@H]1CCOC1 [Afatinib] | 22.2
15 | CCOC(=O)c1c(CSc2ccccc2)n(C)c2cc(Br)c(O)c(CN(C)C)c12.Cl [Arbidol HCl] + CN(C)C/C=C/C(=O)Nc1cc2c(Nc3ccc(F)c(Cl)c3)ncnc2cc1O[C@H]1CCOC1 [Afatinib] | 45.2
16 | CC(NCCCc1cccc(C(F)(F)F)c1)c1cccc2ccccc12.Cl (configuration not stated) [Cinacalcet HCl] + CN(C)C/C=C/C(=O)Nc1cc2c(Nc3ccc(F)c(Cl)c3)ncnc2cc1O[C@H]1CCOC1 [Afatinib] | 43.1
17 | CNC(=O)c1cc(Oc2ccc(NC(=O)Nc3ccc(Cl)c(C(F)(F)F)c3)c(F)c2)ccn1.Cl [Regorafenib hydrochloride] + CN(C)C/C=C/C(=O)Nc1cc2c(Nc3ccc(F)c(Cl)c3)ncnc2cc1O[C@H]1CCOC1 [Afatinib] | 43.3
18 | C#Cc1cccc(Nc2ncnc3cc(OCCOC)c(OCCOC)cc23)c1.Cl [Erlotinib Hydrochloride] + CN(C)C/C=C/C(=O)Nc1cc2c(Nc3ccc(F)c(Cl)c3)ncnc2cc1O[C@H]1CCOC1 [Afatinib] | 37.5
19 | Br.Cc1ccc(Sc2ccccc2N2CCNCC2)c(C)c1 + CN(C)C/C=C/C(=O)Nc1cc2c(Nc3ccc(F)c(Cl)c3)ncnc2cc1O[C@H]1CCOC1 [Afatinib] | 46.7
20 | COC1=C(OC)C(=O)C(CCCCCCCCCCO)=C(C)C1=O [Idebenone] + CN(C)C/C=C/C(=O)Nc1cc2c(Nc3ccc(F)c(Cl)c3)ncnc2cc1O[C@H]1CCOC1 [Afatinib] | 50.1
21 | Clc1ccc(C(Cn2ccnc2)OCc2c(Cl)cccc2Cl)c(Cl)c1.O=[N+]([O-])O (configuration not stated) [Isoconazole nitrate] + CN(C)C/C=C/C(=O)Nc1cc2c(Nc3ccc(F)c(Cl)c3)ncnc2cc1O[C@H]1CCOC1 [Afatinib] | 52.1
22 | CCCSc1nc(NC2CC2c2ccc(F)c(F)c2)c2nnn(C3CC(OCCO)C(O)C3O)c2n1 (configuration not stated) [Ticagrelor] + CN(C)C/C=C/C(=O)Nc1cc2c(Nc3ccc(F)c(Cl)c3)ncnc2cc1O[C@H]1CCOC1 [Afatinib] | 43
23 | CC(Oc1cc(-c2cnn(C3CCNCC3)c2)cnc1N)c1c(Cl)ccc(F)c1Cl [(R)-Crizotinib] + CN(C)C/C=C/C(=O)Nc1cc2c(Nc3ccc(F)c(Cl)c3)ncnc2cc1O[C@H]1CCOC1 [Afatinib] | 44.4
24 | CCC(=C(c1ccccc1)c1ccc(OCCN(C)C)cc1)c1ccccc1.O=C(O)CC(O)(CC(=O)O)C(=O)O [Tamoxifen Citrate] + CN(C)C/C=C/C(=O)Nc1cc2c(Nc3ccc(F)c(Cl)c3)ncnc2cc1O[C@H]1CCOC1 [Afatinib] | 51
25 | CC[C@H](C)[C@H]1O[C@]2(CC[C@@H]1C)C[C@@H]1C[C@@H](C/C=C(\C)[C@@H](O[C@H]3C[C@H](OC)[C@@H](O[C@H]4C[C@H](OC)[C@@H](O)[C@H](C)O4)[C@H](C)O3)[C@@H](C)/C=C/C=C3\CO[C@@H]4[C@H](O)C(C)=C[C@@H](C(=O)O1)[C@]34O)O2 [Ivermectin] + CN(C)C/C=C/C(=O)Nc1cc2c(Nc3ccc(F)c(Cl)c3)ncnc2cc1O[C@H]1CCOC1 [Afatinib] | 44.5
26 | CC(C)c1nc(N(C)S(C)(=O)=O)nc(-c2ccc(F)cc2)c1C=CC(O)CC(O)CC(=O)[O-].CC(C)c1nc(N(C)S(C)(=O)=O)nc(-c2ccc(F)cc2)c1C=CC(O)CC(O)CC(=O)[O-].[Ca+2] (configuration not stated) [Rosuvastatin Calcium] + CN(C)C/C=C/C(=O)Nc1cc2c(Nc3ccc(F)c(Cl)c3)ncnc2cc1O[C@H]1CCOC1 [Afatinib] | 44.2
27 | CC(O)C(=O)O.CCOc1ccc2nc3cc(N)ccc3c(N)c2c1.O [Ethacridine lactate monohydrate] + CN(C)C/C=C/C(=O)Nc1cc2c(Nc3ccc(F)c(Cl)c3)ncnc2cc1O[C@H]1CCOC1 [Afatinib] | 31.1
28 | CC1(C)Cc2c(-c3ccccc3)c(-c3ccc(Cl)cc3)c(CC(=O)O)n2C1 [Licofelone] + CN(C)C/C=C/C(=O)Nc1cc2c(Nc3ccc(F)c(Cl)c3)ncnc2cc1O[C@H]1CCOC1 [Afatinib] | 46.8
29 | Cc1cn(-c2cc(NC(=O)c3ccc(C)c(Nc4nccc(-c5cccnc5)n4)c3)cc(C(F)(F)F)c2)cn1 [Nilotinib(AMN-107)] + CN(C)C/C=C/C(=O)Nc1cc2c(Nc3ccc(F)c(Cl)c3)ncnc2cc1O[C@H]1CCOC1 [Afatinib] | 63.2
30 | CCN(CC)CCCC(C)Nc1ccnc2cc(Cl)ccc12.O=P(O)(O)O.O=P(O)(O)O (configuration not stated) [Chloroquine diphosphate] + CN(C)C/C=C/C(=O)Nc1cc2c(Nc3ccc(F)c(Cl)c3)ncnc2cc1O[C@H]1CCOC1 [Afatinib] | 34.5
31 | Cl.Fc1ccc(C2CCNCC2COc2ccc3c(c2)OCO3)cc1 (configuration not stated) [Paroxetine HCl] + CN(C)C/C=C/C(=O)Nc1cc2c(Nc3ccc(F)c(Cl)c3)ncnc2cc1O[C@H]1CCOC1 [Afatinib] | 49.6
32 | COc1cc2c(Oc3ccc4[nH]c(C)cc4c3F)ncnc2cc1OCCCN1CCCC1 [Cediranib (AZD217)] + CN(C)C/C=C/C(=O)Nc1cc2c(Nc3ccc(F)c(Cl)c3)ncnc2cc1O[C@H]1CCOC1 [Afatinib] | 31.6
